# Measured values from PubChem BioAssay AID2401 (Southern Research Specialized Biocontainment Screening …, 2010).
# Among all 2,200 compounds or so, about 530 (24%) were called active. Not all results are given here. Results with a measured potency or affinity are listed apart. Unmarked numbers belong to inactive results.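 Rule for the calls: active = inhibition above a set limit at one or more concentrations of the dose series; inactive = inhibition under that limit at every dose.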
# Experiment: nmpC-GFP reporter counter-screen in S. Typhimurium, dose response, counter-screen for PhoP regulon inhibitor project, Salmonella Typhimurium, GFP fluorescence (AID 2401);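 note: S. typhimurium with Mg-insensitive nmpC-GFP reporter grown at 10 µM Mg2+; drop in reporter fluorescence reflects general culture growth inhibition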
# Conditions: 4 h; series mostly up to 150 µM; inhibition: at the top concentration
row,Structure (SMILES),inhibition [%]
1,NC(=O)CCc1c[nH]c2ccccc12,-21.9
2,O=C(Cc1c[nH]c2ccccc12)N/N=C/c1ccc(F)cc1,-15.5
3,CCc1nn2cc(C(=O)c3cc(Cl)ccc3O)cnc2c1-c1ccc(F)cc1,-4.45
4,Cc1cc(C(=O)COC(=O)CNC(=O)c2ccco2)c(C)n1Cc1ccco1,-20.9
5,c1ccc(Nc2ccnc(Nc3ccccc3)n2)cc1,29.3
6,Cc1[nH]c2ccccc2c1C(O)CN1CCN(c2cccc(C(F)(F)F)c2)CC1 (stereo not drawn),-0.27
7,Brc1cccc(CNc2nc3ccccc3n2CCN2CCCCC2)c1,4.39
8,CC(C)CCNC(=S)Nc1ccc([N+](=O)[O-])cc1,2.69
9,Cc1cc(C(=O)N/N=C/c2ccc[nH]2)no1,-10.4
10,CC1=CC(C)C2(CO)COC(c3ccccc3O)C1C2C (stereo not drawn),-15.8
11,CCOC(=O)c1sc(-c2ccc(C(F)(F)F)cc2)nc1O,8.9
12,CC(Oc1ccc(Cl)cc1)c1ccnn1S(=O)(=O)c1ccccc1 (stereo not drawn),0.01
13,CC(=O)Nc1ccc(S(=O)(=O)N2CCC(n3cnc4cc(F)ccc43)CC2)cc1,-27.3
14,CCOC(=O)C1=C(C)N=c2s/c(=C\c3ccncc3)c(=O)n2C1c1ccc2c(c1)OCO2 (stereo not drawn),26.9
15,COc1ccc(C(=O)COc2nc(C)cc(C)c2C#N)cc1,-5.05
16,COc1ccc2nc(NC(=O)C3CCCN3S(=O)(=O)c3ccc(C)cc3)sc2c1 (stereo not drawn),-14.7
17,Clc1ccc(Nc2ncnc3c2cnn3-c2ccccc2)cc1,-8.79
18,COc1cc(CNc2ccc(CNc3ncn[nH]3)cc2)ccc1OCC(=O)NC(C)(C)C,-15.3
19,NC[C@@]12CCCC1C1CCC2C1 (stereo partly drawn),-36.1
20,O=C(Oc1ccc[nH]c1=O)c1cc([N+](=O)[O-])cc([N+](=O)[O-])c1,21.5
21,CC(O)CNc1cc(N)c([N+](=O)[O-])cc1[N+](=O)[O-] (stereo not drawn),14.5
22,CC(NC(=O)C1(C)CC1(Br)Br)C(C)(C)C (stereo not drawn),-28.4
23,Cc1cc(C(=O)N/N=C/c2cc(Br)cc(Br)c2OC(=O)c2ccccc2)n[nH]1,2.66
24,Cc1cc2ncn(C3CC(=O)N(Cc4ccc(N5CCCC5=O)cc4)C3=O)c2cc1C (stereo not drawn),-18.1

row,Structure (SMILES),inhibition [%]
1,O=C(CSc1nnc2n(C3CCCCC3)c(=O)c3ccccc3n12)OC1CCCCC1,-4.67
2,Cc1ccc2cc(C(=O)O)c(C)nc2c1,0.56
3,Cc1ccccc1NC(=O)Nc1cccs1,-3.85
4,Cc1ccc(S(=O)(=O)N2CCCC2C(=O)OCc2ccco2)cc1 (stereo not drawn),3.11
5,CCCOc1ccc(Cn2cnc3ccccc32)cc1,8.82
6,Cc1cc(C)nc(NC(=O)Cc2cccs2)n1,0.59
7,Cc1c(C)n(Cc2ccccc2)c2ncnc(N)c12,-3.49
8,O=C(NCc1cccnc1)c1cc2ccccc2oc1=O,-3.7
9,CCn1cc(C(=O)NCc2ccncc2)c(=O)c2cc(F)c(N3CCN(C(=O)c4ccco4)CC3)cc21,-34.3
10,COC(=O)Cc1ccc(NC(=S)N2CCN(c3ccc(F)cc3)CC2)cc1,-7.16
11,Cc1cc(SCC(N)=O)nc(SCC(=O)c2ccccc2)n1,-14.3
12,COC(=O)C1(O)CC(C(C)C)=NN1C(=O)c1ccc(Cl)cc1 (stereo not drawn),-22.4
13,Cc1ccc(C(=O)NC(=S)Nc2cccc3c(C)cc(C)nc23)cc1,-25.1
14,Cc1ccc(Nc2nnc(C3C(=O)N(C)C4(C)CC3c3cc(Br)ccc3O4)s2)cc1 (stereo not drawn),2.31
15,Cc1cccc(OCCSCc2nc3ccccc3[nH]2)c1,34
16,Cn1c(SCC(=O)N2c3ccccc3CCc3ccccc32)nnc1-c1cc2ccccc2cc1O,20.2
17,O=C(Cn1nc(C(F)(F)F)c2c1CCCCC2)N1CCOCC1,-0.36
18,CCOC(=O)C1=CSC2=NS(=O)(=O)CCN12,-28.4
19,[O-]/[N+](=C\c1ccncc1)c1ccccc1,-18.9
20,Cc1c(C(=O)Nc2cccc(Cl)c2)c2ccccn2c1CCc1ccncc1,-15.3
21,COc1cc(C)ccc1OCCCOc1ccccc1Br,-5.6
22,COC(=O)c1cc(C#N)c(Oc2ccccc2OC)nc1C,-10.3
23,Cc1occc1C(=O)n1cnc2ccccc21,-6.49
24,COc1cccc2[nH]c3c(N4CCC(C)CC4)ncnc3c12,-17.3

row,Structure (SMILES),inhibition [%]
1,NC(=O)C1(NC(=O)[C@@H]2CC3(CC(c4cccc(NC(=O)[C@@H]5CCC(=O)N5)c4)=NO3)CN2C(=O)Cc2ccc(Cl)cc2)CC1 (stereo partly drawn),-35.9
2,Cc1ccc(/C(O)=C2\C(=O)C(=O)N(CC(C)O)C2c2cccc(F)c2)cc1 (stereo not drawn),-9.74
3,CCCCOc1ccc(S(=O)(=O)NNC(=O)C2Cc3c(ccc4ccccc34)O2)cc1 (stereo not drawn),-7.66
4,O=C(CN1CCCCC1)Nc1cccc(Br)c1,1.22
5,Cc1ccc(S(=O)(=O)c2c(C(=O)c3ccccc3)cnc3cc4c(cc23)OCCO4)cc1,4.08
6,OC(COc1ccc2ccccc2c1Br)Cn1ccnc1 (stereo not drawn),19.7
7,CC(C)c1ccc(C2NC(=O)NC3=C2CCc2ccccc23)cc1 (stereo not drawn),-15.2
8,CC(=O)c1ccc(NC(=O)Nc2cccc(Cl)c2)cc1,12.5
9,O=C(Nc1ccc(Cl)c(Cl)c1)Nc1ccccc1O,18.8
10,N/C(=N/OC(=O)c1ccccc1Cl)c1ncc([N+](=O)[O-])s1,27.3
11,CCCCOc1ccc(NC(=O)Nc2nnc(C)s2)cc1,-12.1
12,Cc1ccc(Oc2ccc3c(c2)C(=O)N(c2ccc(S(=O)(=O)Nc4nccs4)cc2)C3=O)cc1,7.08
13,CN(C)C(CNC(=O)Nc1cccc(Cl)c1)c1cccnc1 (stereo not drawn),1.17
14,COc1ccc(N2CCN(C(=O)C3CCCO3)CC2)cc1 (stereo not drawn),-22.8
15,CN1C(=O)CC(P(=O)(c2ccccc2)c2ccccc2)N(C)C1=O (stereo not drawn),-7.16
16,c1ccc(OCCCN2CCCC2)cc1,-15.8
17,O=C(C1CCN(C2CC(=O)N(Cc3ccccc3)C2=O)CC1)N1CCCCCC1 (stereo not drawn),-3.78
18,COc1cccc(NC(=O)Cn2c(=O)n(CCCC(=O)NCc3ccco3)c(=O)c3ccccc32)c1,-20.7
19,Nc1ccc2oc3ccccc3c2c1,24.6
20,Nc1ccc2oc(=O)c3ccccc3c2c1,28.1
21,COC(=O)c1sccc1NC(=O)CSc1ccccc1NS(=O)(=O)c1ccc(Cl)cc1,0.18
22,Cc1ccc(N2C(=O)CC(n3ccnc3)C2=O)cc1C (stereo not drawn),-14.9
23,CCN(CC)CCCn1c(=S)[nH]c2cc(OC)c(OC)cc2c1=O,-13.4
24,CC(=O)C1=C(C)Nc2ncnn2C1c1ccccc1OCc1ccccc1 (stereo not drawn),-13.7

row,Structure (SMILES),inhibition [%]
1,CCOc1ccc(-n2c(SCc3nc(-c4ccc(C)cc4)no3)nnc2-c2ccncc2)cc1,-19.1
2,O=S(=O)(Nc1ccc2c(c1)nc1n2CCN(Cc2ccccc2)C1)c1ccc(Cl)cc1,6.97
3,Nc1cccc(-c2nc3ccc(N)cc3s2)c1,5.38
4,Cn1c(=N)n(CC(=O)c2ccc(Br)s2)c2ccccc21,28.3
5,O=C(NCc1ccco1)c1ccc(Br)s1,17.5
6,O=C(Nc1cccn(Cc2c(Cl)cccc2Cl)c1=O)c1ccccc1Cl,-24.5
7,Cc1cccc(OCCCSc2nc3ccc(C)cc3[nH]2)c1,-8.67
8,Clc1ccc(OCCn2cnc3ccccc32)cc1,-6.12
9,S=C(Nc1ccccc1)Nc1nc2ccccc2n1CCOc1ccc(Cl)cc1,4.16
10,CCCCCCOC(=O)Sc1nc2ccccc2o1,-11.3
11,COc1ccccc1OCc1ccc(C(=O)N2CCN(C(=O)c3ccco3)CC2)cc1,-36.5
12,COc1ccc(C(=O)C(CO)Oc2ccccc2OC)cc1OC (stereo not drawn),-26
13,COc1ccc(/C=C/C(=O)O)cc1COc1cccc(C)c1,-6.94
14,COc1ccccc1NC(=S)NNC(=O)c1c(Cl)c(C)nn1C,-25.9
15,Cc1ccc(Nc2nc(CSc3nnc(-c4cccnc4)n3-c3ccccc3F)cs2)cc1,-13
16,O=C(c1cccc(S(=O)(=O)N2CCOCC2)c1)N1CCCC1,-2.72
17,O=C(c1ccccc1)N1CCSC1=S,3.7
18,Cn1c(-c2ccc3nc(N)sc3c2)nc2cc(N)ccc21,3.83
19,Nc1ccc(Nc2ccccc2N)cc1,30.3
20,Cc1cc2c(c(=O)n1C)C(Cc1ccccc1)C(C#N)=C(N)O2 (stereo not drawn),-10.2
21,O=C(CSc1nc2[nH]ncc2c(=O)[nH]1)N1CCCCC1,7.9
22,C=CCNC(=S)NNC(=O)c1cccn(Cc2ccc(Cl)cc2)c1=O,5.72
23,COc1ccc(-c2cc(N3CCCC3)n3ncnc3n2)cc1,19.9
24,COC(=O)Cn1c(C)nc2ccccc21,-8.98

row,Structure (SMILES),inhibition [%]
1,Cc1ccc(OCc2nc3ccccc3[nH]2)cc1,-11.2
2,COc1ccc(OCCSc2nnc3sc4ccccc4n23)cc1,-14.9
3,CNc1ncc(Cc2ccccc2)s1,-8.16
4,CCn1c(SCc2ccc(F)cc2)nnc1C1CCN(S(=O)(=O)c2ccc(OC)cc2)CC1,-14.3
5,O=C1CC(c2ccco2)CC(O)=C1C=Nc1cc(Cl)cc(Cl)c1 (stereo not drawn),-34.6
6,c1csc(C2Nc3ccccc3-c3nc4ccccc4n32)c1 (stereo not drawn),8.7
7,C=CCOc1ccc(Br)cc1/C=N/O,-15.1
8,O=C(Cc1cn2ccsc2n1)Nc1ccccc1Oc1ccccc1,-15
9,CCn1c2ccccc2c2cc(N)ccc21,27.9
10,CC(C)(C)c1ccc(C(=O)Nc2ccc(C=C(C#N)C#N)cc2)cc1,-12.7
11,C=CCNC(=O)CC(=O)N/N=C/c1ccc(C(=O)OC)cc1,12.4
12,Cc1[nH]nc2c1C(c1cc(Br)cs1)C(C#N)=C(N)O2 (stereo not drawn),9.05
13,Cc1cc(C)cc(-n2nc(C)cc2N)c1,-13.9
14,N#CC(CC(=O)c1ccc(F)cc1)c1ccc2c(c1)OCO2 (stereo not drawn),-3.09
15,O=c1[nH]c2ccccc2n1C1=CCCC1,-20.4
16,CCn1c(Cc2c(C)[nH]c3ccccc23)n[nH]c1=S,-6.66
17,c1ccc2c3c([nH]c2c1)-c1[nH]ncc1CC3,-22.3
18,Nc1c(C(=O)NCCc2ccc(Cl)cc2)sc2ccc(S(=O)(=O)N3CCCCC3)cc12,36.1
19,CC1N(C)c2cc(NC(=O)c3ccco3)ccc2C1(C)C (stereo not drawn),-27.2
20,CSc1cccc(NC(=O)c2ccco2)c1,-0.61
21,Cc1oc(CC(C)C)c(CN2CCCC2)c1C(=O)O,4.83
22,COc1ccc2c(c1)[nH]c1c(N3CCN(Cc4ccc5c(c4)OCO5)CC3)ncnc12,-9.05
